Most compounds without a hit are left out; they make up all but 3.3% or so of the library.
Vaccinia Venus – qHTS for Stage-Specific Inhibitors of Vaccinia Orthopoxvirus: Venus Reporter Primary qHTS | Vaccinia virus Venus reporter expression, fluorescence | AID 720580, 2013 | 330,000 compounds, 0.46% hits | Potency, µM (highest dose often 36.5 µM), for inactives: top-dose activity change, negative = inhibition, most hits filed as inhibitors; calls by dose curve; tested in A549 cells; further: nearly all actives have a fitted effect of over 30% in size
Vaccinia mCherry – qHTS for Stage-Specific Inhibitors of Vaccinia Orthopoxvirus: mCherry Reporter Primary qHTS. Potency, µM (doses to about 36.5 µM), inactives show top-dose activity change, negative = inhibition, most hits filed as inhibitors. 310,000 compounds, 0.63% hits. AID 720579, 2013. Vaccinia virus mCherry reporter infection, fluorescence; calls by dose curve; tested in A549 cells; further: nearly all actives have a fitted effect of over 35% in size
HCV inh – qHTS Assay for Inhibitors of Hepatitis C Virus (HCV). Huh7.5.1 HCVcc-Cre infection, luciferase reporter, 44 h. Potency, µM (top dose mostly 41.8 µM), without a hit: top-dose activity change, negative = inhibition, usual class: inhibitors. 340,000 compounds, 3.4% hits. AID 651820, 2012; active means well fitted inhibition curve with a large enough effect; inconclusive means small, poorly fitted or top-dose-only effect, or another doubt; inactive means no such curve, though single readings can be large or run the other way
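Reporter virus HCVcc-Cre (~0.5 moi) infects cells exposed to compound; seeding density 1,000 cells/well with 4 h settling beforehand. Luminescence, 15 sec read, taken 44 h post-infection following a 15 min RT substrate incubation.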
Starred values were filed as active, the others as inactive; i = inactive; ? = inconclusive; . = no result shown; [ ] = another dose, or the depositor's remark. On the % scale 0 is the no-effect control and ±100 the full control effect; potency means the concentration at half of the fitted maximal effect.

SMILES | Vaccinia Venus | Vaccinia mCherry | HCV inh
CCCC(=O)NC(c1ccccc1)c1ccc2cccnc2c1O (stereo not given) | ? | ? | 2.82µM*
O=C(O)c1cccc2c1C(=O)N(CC1CCCO1)C2 (stereo not given) | -1.7% | 6.6% | 8.9%
NC(COCc1ccccc1)c1csc(Nc2ncccn2)n1 (stereo not given) | -11.5% | i | .
Cc1nnsc1C(=O)N/N=C/c1ccccc1 | 8.5% | -7.1% | 13.2%
Cc1ccc(C(=O)Nc2ccccc2-c2ccccc2)cc1S(=O)(=O)Nc1cccc(C)c1C | ? | -29.4% | 10µM*
O=C(NC1CCN(Cc2ccccc2)C1)c1cnn(-c2ncc3c(n2)-c2ccccc2CC3)c1C1CC1 (stereo not given) | -6.5% | -27.7% | .
O=C(/C=C/c1ccc(OCc2ccccc2)c(OCc2ccccc2)c1)c1cccnc1 | -9.9% | i | ?
Cc1cc(NC(=O)c2cnn3c(C(F)(F)F)cc(-c4ccccc4)nc23)no1 | -3.7% | -9.9% | 7.08µM*
O=S(=O)(Nc1cccc(-c2ccc(N3CCCCC3)nn2)c1)c1ccc(Cl)s1 | 0.8% | -12.5% | .
CC1CCCCN1c1ncnc2ccccc12 (stereo not given) | -29.5% | -7.3% | ?
Cc1ccc(C(C)C)c(OCC(=O)NC(=S)Nc2ccccc2N2CCOCC2)c1 | 0.0% | -14.1% | .
CC1Sc2ccc(C(=O)NCc3cccc(C(F)(F)F)c3)cc2NC1=O (stereo not given) | . | . | 22.4µM*
CCOC(=O)C(C)On1c(-c2ccccc2)nc2ccc([N+](=O)[O-])cc21 (stereo not given) | -11.5% | . | ?
CCOCCCNC(=S)N1CCCN(c2nc3cc(C)ccc3cc2C#N)CC1 | 2.2% | i | 4.3%
Cc1cc(Cl)c2oc(C(=O)N3CCN(c4ccncc4)CC3)c(C)c2c1 | ? | -11.1% | 1.26µM*
O=C(CCN1C(=O)/C(=C\c2cccc(Br)c2)SC1=S)N1CCOCC1 | -7.3% | i | -26.2%
C[S+](C)CC(=O)c1ccc2ccccc2c1 | -5.8% | -10.7% | .
CCS(=O)(=O)c1ccc(OC)c(N=Nc2ccc(O)c3ncccc23)c1 | -22.7% | ? | ?
O=C(NCCCNC(=O)c1ccccn1)c1ccc(Cl)cc1 | -15.2% | -9.8% | 2.3%
COc1ccc(/C=N/NC(=O)CNC(=O)c2ccc3c(c2)OCCO3)c(C(=O)O)c1OC | . | . | 20.7%
COc1cccc(CN(C)C(=O)Cc2ccc(OC)c(S(=O)(=O)N3CCOCC3)c2)c1 | -10.1% | i | -0.8%
CCCC[n+]1ccn(C2=C([O-])c3ccccc3C(=O)/C2=N\S(=O)(=O)c2ccc(Br)cc2)c1 | 98.2% | ? | 10µM*
CC1(C)CC(=O)c2c(nc(SCC(=O)Nc3nsc(-c4ccccc4)n3)c(C#N)c2-c2ccccc2)C1 | -18.7% | -15.2%[1.46 µM] | ?
N#Cc1cnc(NCc2ccc(Cl)cc2Cl)nc1 | . | . | 3.4%
CC(C)C[C@@H](CO)N(Cc1ccccc1)S(=O)(=O)N(Cc1ccccc1)[C@@H](CO)CC(C)C | 22.4µM* | ? | -7.3%
SMILES | Vaccinia Venus | Vaccinia mCherry | HCV inh
CCN(CC)CC1CN(N=Cc2ccc([N+](=O)[O-])o2)C(=O)O1 (stereo not given) | 15.8µM* | ? | ?
CC(=O)c1c(C)oc2c1C(=O)c1ccccc1C2=O | -2.4% | -15.0% | 8.91µM*
CC(=O)OCn1ncc(N2CCOCC2)c(Br)c1=O | -10.6% | i | 23.2%
CCOC(=O)c1cc(-c2ccc(N3CCOCC3)cc2)nn1-c1ccc(F)cc1F | -9.7% | -2.3% | 11.2µM*
Cc1cc(C)c2nc(NNC(=O)c3ccc(S(=O)(=O)N4CCCCC4)cc3)sc2c1 | ? | ? | 6.31µM*
O=C(O)c1ccc(-n2nc(C(F)(F)F)c3c2CCCC3)cc1 | . | . | -11.8%
CCOC(=O)c1ccc(NC(=O)c2cnn(-c3ccc(C)cc3C)c2C2CCN(C(=O)OC(C)(C)C)CC2)cc1 | -6.9% | -13.0% | .
O=C(CSc1nc2nn(-c3ccccc3)c(=O)c-2c2n1CCCCC2)c1ccc(OC(F)F)cc1 | . | . | 7.94µM*
COC(=O)C1=C(c2ccccc2)C[C@@H]2CC[C@H]1N2C(=O)NC1CC1 | -1.2% | i | 9.2%
CC(=O)c1ccc(NC(=O)CSc2nc(C3CC3)nc3ccccc23)cc1 | -21.3% | ? | -22.6%
COc1cc2nc(N3CCCN(C)CC3)nc(N(C)C)c2cc1OC | -20.5% | -25.9% | .
COc1ccccc1N1CCN(C2CCN(S(=O)(=O)c3ccc(C)cc3)CC2)CC1 | ? | -18.6% | -1.1%
O=C(Nc1cccc(NC(=O)c2cccs2)c1)c1ccc([N+](=O)[O-])o1 | ? | ? | 10µM*
Cc1nc2ccc(C(=O)Nc3cccc(OCC(=O)N(C)C)c3)cn2c1N(C)CC1CCCCC1 | -1.4% | 9.0% | .
CCCCNC(=O)C[C@@H]1C[C@@]2(C(=O)OC)CCCCC=C2N(Cc2cccc3ccccc23)C1=O | -13.1% | 1.9% | .
COc1ccc(C(=O)Nc2ccc(NC(=O)c3ccccc3)cc2)cc1S(=O)(=O)N1CCOCC1 | -7.8% | -11.8% | ?
c1ccc2c(c1)ccn2CCCN1CCCCC1 | -4.9% | -15.8% | 15.6%
COc1cc(N(C)C)c(OC)cc1/C=C1\Cc2ccccc2C1=O | -6.3% | i | .
CCOc1ccccc1-c1nc(-c2ccncc2)no1 | -19.9% | -4.4% | ?
C=CS(=O)(=O)N(Cc1ccccc1Br)[C@H](CO)CC(C)C | 1.41µM* | ? | 1.1%[8.37 µM]
CCN(CC)c1ccc(/C=N/NC(=O)c2nnn(-c3nonc3N)c2C(C)C)c(O)c1 | ? | 2.51µM* | 1.12µM*
COc1ccc(CNC(=O)c2c(F)c(F)c(F)c(F)c2F)cc1 | ? | 11.2µM* | ?
OC1(c2cccc(C(F)(F)F)c2)CCNCC1 | . | . | 1.9%
Cc1ccc(S(=O)(=O)N2CCOCC2)cc1C(=O)N1CCCC1 | -5.9% | -1.3% | ?
CCN1CCN(c2ccc(NC(=O)c3ccc(Cl)c(S(=O)(=O)N4CCCC4)c3)cc2)CC1 | -18.5% | -0.4% | 17.8µM*
SMILES | Vaccinia Venus | Vaccinia mCherry | HCV inh
Cc1nn(C)c(C(=O)Nc2c(C)nn(Cc3c(F)c(F)c(F)c(F)c3F)c2C)c1Br | -13.3% | -15.7% | -20.0%
CCN1C(=O)[C@H]2[C@@H](c3ccc(-c4ccccc4)cc3)N3CCCC[C@@]3(C(=O)OC)[C@H]2C1=O | ? | -25.8% | 3.6%
CN1CCN(CCCNC(=O)c2ccc(Cn3c(=S)[nH]c4ccc(Br)cc4c3=O)cc2)CC1 | -8.9% | -2.0% | 7.94µM*
COc1cc(NC(=O)NCc2ccco2)ccc1-c1ccc(NC(=O)NCc2ccco2)cc1OC | -20.5% | ? | 11.2µM*
Cc1cc(C(=O)NNC(=O)c2ccc(C)s2)c(C)o1 | -10.4% | -10.2% | -21.5%
COc1ccccc1CNC(=O)CSc1nc2ccccc2c(=O)n1CCCN1CCOCC1 | -24.9% | -18.2% | -16.2%
N#CC1C(=O)NC(=O)C(C#N)C12CCCC2 (stereo not given) | 13.8% | 2.1% | .
N#CC(C#N)=C1C=CC=CN1/C(=C\c1ccco1)C(=O)c1ccc(-c2ccccc2)cc1 | -15.4% | ? | ?
COc1ccc(CNC(=O)c2cc3cccc4c3n2CC(C)S4)cc1OC (stereo not given) | -6.0% | -13.9% | .
COc1ccccc1OCC(=O)N/N=C/c1cccc2cccnc12 | -30.0% | ? | 10.1%
O=C(Cn1c(=O)nc(-c2ccccc2)c2ccccc21)NCc1ccc(Cl)cc1 | -20.7% | -9.1% | .

Screening data as filed in PubChem BioAssay.
